Data published in ChEMBL document CHEMBL1157539, “Thousands of chemical starting points for antimalarial lead identification” (Nature, 2010).

Each molecule was assayed on HepG2 (assay: GSK_TCMDC: Percent inhibition of human HepG2 cell line. Test compounds present at 10uM.).
Assay type: functional

Question: How did the Inhibition turn out when `FC(F)(F)c1cnc(Sc2nnc(-c3ccco3)o2)c(Cl)c1` was run?
Answer: 0%

Question: With `O=C(/C=C/c1ccc(Cl)c(Cl)c1)NCCCCCN1CCC(c2n[nH]c(-c3ccccc3)c2Br)CC1` as the molecule, how does the Inhibition read?
Answer: 100%

Question: Which Inhibition does the source give for `Cc1cc(N[C@@H](CC(C)C)C(=O)NC2CCCC2)nc(NCC2CCCCC2)n1.O=C(O)C(F)(F)F` here?
Answer: 8%

Question: For `Cc1[nH]c(C)c(-c2ccc(Oc3ccc(OC(F)(F)F)cc3)cc2)c(=O)c1Br`, which Inhibition is on record?
Answer: 0%

Question: With `CCC[C@@H](/C=N/N(C)C(=O)OC(C)(C)C)NC(=O)[C@H](CC(C)C)NC(=O)c1cc2cccc(OC)c2o1` as the molecule, how does the Inhibition read?
Answer: 5%

Question: With `CCN(CC)CCOC(=O)c1ccc(NC(=O)c2cn(-c3ccccc3)nc2-c2cccs2)cc1.Cl` as the molecule, how does the Inhibition read?
Answer: 25%

Question: Which Inhibition does the source give for `O=[N+]([O-])c1ccc(Nc2nc(N/N=C/c3cccc(O)c3)nc(N3CCCC3)n2)cc1` here?
Answer: 0%

Question: How did the Inhibition turn out when `Cn1nccc1C(=O)NCCNCc1cccc(-c2cccc(-c3nc4cc(C(F)(F)F)ccc4[nH]3)c2)c1.O=C(O)C(F)(F)F` was run?
Answer: 39%

Question: How did the Inhibition turn out when `CCN1CCN(c2ccc(NC(=O)c3cc4c(C)nn(-c5ccccc5)c4s3)cc2C)CC1` was run?
Answer: 32%

Question: Which Inhibition does the source give for `Br.CCc1ccccc1OCCCON1C(=N)N=C(N)NC1(C)C` here?
Answer: 77%

Question: With `Cc1ccc(Nc2nccc(N(C)c3ccc4c(c3)nc(NC(=O)Cc3ccc(Cl)c(Cl)c3)n4C)n2)cc1S(N)(=O)=O.O=C(O)C(F)(F)F` as the molecule, how does the Inhibition read?
Answer: 71%

Question: How did the Inhibition turn out when `CC(Cc1ccc(NC(=O)c2ccc(CNCCc3ccccc3)cc2)cc1)NCCc1cccc(Cl)c1.Cl` (centres undefined) was run?
Answer: 100%

Question: How did the Inhibition turn out when `O=C(NC1CCN(c2ccc(F)cc2[N+](=O)[O-])CC1)c1cccs1` was run?
Answer: 0%

Question: How did the Inhibition turn out when `NC1=NC(c2ccccc2)(c2ccccc2)C(=O)N1Cc1ccc(-c2cccnc2)cc1.O=CO` was run?
Answer: 15%

Question: Which Inhibition does the source give for `Cc1cc(F)ccc1Oc1nc(Nc2ccc(N3CCOCC3)c(F)c2)nc2c1S(=O)(=O)CCC2.Cl` here?
Answer: 10%

Question: With `O=C(NC1CC1)c1ccc(N2CCC(Cc3ccccc3)CC2)nc1.O=C(O)C(F)(F)F` as the molecule, how does the Inhibition read?
Answer: 13%

Question: With `Cc1ccc(S(=O)(=O)N(CCCN2CCN(C)CC2)Cc2csc(-c3ccc(CNCc4ccccc4)cc3)n2)cc1.O=C(O)C(F)(F)F` as the molecule, how does the Inhibition read?
Answer: 15%

Question: Which Inhibition does the source give for `CCC1CCCCN1S(=O)(=O)c1ccc(OC)c(N2CCN(C(=O)C(Cl)(Cl)Cl)CC2)c1` (centres undefined) here?
Answer: 9%

Question: Which Inhibition does the source give for `COc1ccc(CCNCCCCCNCCCc2ccc(Cl)cc2)cc1OC.Cl` here?
Answer: 24%

Question: Which Inhibition does the source give for `O=C(COc1ccccc1)NC1CCN(c2ccnc3cc(Cl)ccc23)C1.O=C(O)C(F)(F)F` (centres undefined) here?
Answer: 22%

Question: Which Inhibition does the source give for `CC(NC(=O)c1ccc(O)c(-c2ccc(Cl)c(Cl)c2)c1)C(=O)NCCN1CCCC1` (centres undefined) here?
Answer: 0%

Question: With `CCO[C@H]1CN[C@H](C#Cc2cc3c(Nc4ccc(OCc5cccc(F)c5)c(Cl)c4)ncnc3s2)C1.O=C(O)C(F)(F)F` as the molecule, how does the Inhibition read?
Answer: 8%

Question: With `O=C(Nc1ccc(-c2ccc(-c3nc4cc(C(F)(F)F)ccc4[nH]3)s2)cc1)c1c[nH]cn1` as the molecule, how does the Inhibition read?
Answer: 66%

Question: With `O=C(NC1CC1)c1cnc(N2CCN(Cc3c(F)cccc3Cl)CC2)c(Cl)c1.O=C(O)C(F)(F)F` as the molecule, how does the Inhibition read?
Answer: 0%

Question: Which Inhibition does the source give for `O=C(Nc1ccc(-c2cccc(-c3nc4ccccc4[nH]3)c2)cc1)Nc1ccc2c(c1)OCO2` here?
Answer: 55%

Question: How did the Inhibition turn out when `O=C(Nc1ccc([N+](=O)[O-])cc1)c1nn(-c2ccccc2)cc1/N=C/c1cccc(O)c1` was run?
Answer: 10%

Question: For `N#Cc1cccc(COC(=O)C2=C(COc3ccccc3Cl)NC(=O)NC2c2c[nH]c3cnccc23)c1` (centres undefined), which Inhibition is on record?
Answer: 0%

Question: Which Inhibition does the source give for `COc1ccc2cc(CNCCCCCCNCc3ccc4cc(OC)ccc4c3)ccc2c1.CS(=O)(=O)O` here?
Answer: 100%

Question: For `CC1(C)[C@H]2CC[C@@H](CNc3nc(NCCc4c[nH]cn4)nc(Nc4ccc5c(c4)OCO5)n3)[C@@H]1C2`, which Inhibition is on record?
Answer: 3%

Question: `CC[C@@H]([C@@H](CC(C)C)C(=O)N[C@@H](CCCCNC(=O)OCc1ccccc1)C(=O)Nc1ccccn1)N(O)C=O` was tested. Which Inhibition did it give?
Answer: 0%

Question: With `O=C(Nc1ccc(OCc2ccccc2)cc1)c1nc2ccccc2nc1Cl` as the molecule, how does the Inhibition read?
Answer: 48%

Question: `CCC[C@@H]([C@@H](CC1CCCCC1)C(=O)NC(C(=O)Nc1nccs1)C(CC)c1ccccc1)N(O)C=O` (some centres undefined) was tested. Which Inhibition did it give?
Answer: 50%

Question: How did the Inhibition turn out when `Cc1ccc(CCC(C)NCC(O)c2cccc(Cl)c2)cc1` (centres undefined) was run?
Answer: 2%

Question: `C=C[C@]1(C)C[C@@H](OC(=O)NC(=O)C2CCN(C(=O)CSc3ccccc3)CC2)[C@]2(C)[C@H](C)CC[C@]3(CCC(=O)[C@H]32)[C@@H](C)[C@@H]1O` was tested. Which Inhibition did it give?
Answer: 0%

Question: `O=S(=O)(c1ccc2cc[nH]c2c1)N1CCC[C@@H]1CCN1CCC(c2c[nH]c3cnccc23)CC1` was tested. Which Inhibition did it give?
Answer: 13%

Question: Which Inhibition does the source give for `O=C(Nc1ccc(Cl)cc1)c1cccc(CN2CCCN(Cc3cccc(O)c3)CC2)c1.O=C(O)C(F)(F)F` here?
Answer: 14%

Question: For `CC(O)C1CCCCN1C(=O)c1cccc(-c2ccc(-c3nc4cc(F)ccc4[nH]3)cc2)c1` (centres undefined), which Inhibition is on record?
Answer: 46%

Question: With `Cc1noc(C)c1-c1ccc2c(Nc3ccccc3C(C)(C)C)c(C(=O)NC3CCCC3)cnc2c1.Cl` as the molecule, how does the Inhibition read?
Answer: 27%

Question: How did the Inhibition turn out when `Cc1cc(N[C@@H](Cc2ccccc2)C(=O)NCc2cccs2)nc(NCC2CCCCC2)n1.O=C(O)C(F)(F)F` was run?
Answer: 0%
